Source: PubChem BioAssay
Activity calls are given as the source filed them. Unless noted, the rule behind the calls is not given here.

How the values were obtained:
[1] = tested on: XIP peptide (Xip251-270) binding; assay: small-molecule binders of XIP peptide, primary screen, biochemical, small-molecule microarray, fluorescence 635/667 nm, 0.1 µg/mL protein (AID 1182); details: fluorescent protein binding, 635 nm, higher = more signal, called active from +8 up or from −8 down
[2] = tested on: XIP peptide (Xip251-270); assay: small-molecule binders of XIP peptide, primary screen, biochemical, small-molecule microarray, fluorescence 635/667 nm, 0.5 µg/mL protein (AID 1183); details: small-molecule microarray binding, fluorescence 635 nm; higher = more signal
[3] = Plasmodium falciparum growth inhibition, primary screen, strain 3D7, DAPI fluorescence, 100 nL (AID 1184);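 note: parasites grown inside human red blood cells in medium with human serum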; details: P. falciparum 3D7 growth, 3 d, higher = more signal
[4] = biological target: Homeobox protein Hox-A13 (Mus musculus) (UniProt Q62424); assay: inhibitors of HoxA13-DNA binding, primary screen, biochemical, fluorescence polarization, labeled oligonucleotide (AID 1185); details: 15 min, higher = more signal, called active from +8 up or from −8 down
[5] = inhibitors of hydroxyurea-induced Chk1 phosphorylation, primary screen, imaging, HeLa, phospho-Chk1 antibody, percent positive cells (AID 1186); details: hydroxyurea-induced phospho-Chk1 immunofluorescence imaging, higher = more signal
[6] = inhibitors of hydroxyurea-induced Chk1 phosphorylation, primary screen, imaging, HeLa, phospho-Chk1 nuclear intensity (AID 1187); details: hydroxyurea-induced phospho-Chk1 immunofluorescence imaging, higher = more signal

Homeobox protein Hox-A13 (Mus musculus), sequence (Q62424 whole entry, looked up): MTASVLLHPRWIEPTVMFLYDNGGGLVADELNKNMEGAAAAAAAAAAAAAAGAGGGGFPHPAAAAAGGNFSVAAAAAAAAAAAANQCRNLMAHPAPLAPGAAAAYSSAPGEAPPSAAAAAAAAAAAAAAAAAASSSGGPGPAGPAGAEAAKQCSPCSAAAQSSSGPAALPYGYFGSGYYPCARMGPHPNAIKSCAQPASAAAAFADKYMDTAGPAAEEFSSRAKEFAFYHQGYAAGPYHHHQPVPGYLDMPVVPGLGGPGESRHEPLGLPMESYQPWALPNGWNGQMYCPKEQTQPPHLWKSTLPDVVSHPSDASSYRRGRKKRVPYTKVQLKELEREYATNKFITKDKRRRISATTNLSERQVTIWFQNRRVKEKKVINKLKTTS

Structure (SMILES) | composite z-score [1] | composite z-score [2] | z-score [3] | z-score [4] | z-score [5] | z-score [6]
CC1CC/C=C\[C@H]2OC34C=CCN(c5ccc6ccccc6c5)C(=O)[C@H]3N(CCCO)C(=O)[C@@H]4C2C(=O)O1 (stereo not given in full) | -0.103 (inactive) | 0.327 | 0.293 | -5.63 (inactive) | 0.486 (inactive) | 0.104 (inactive)
COc1ccc([Si](C)(C)[C@H]2[C@H](CC(=O)N3CCC[C@H]3CO)O[C@@]3(C(=O)N(Cc4ccc(N5CCOC5=O)cc4)c4ccccc43)[C@@H]2C)cc1 | 0.214 (inactive) | 0.719 | -0.738 | -3.99 (inactive) | 0.222 (inactive) | 0.0857 (inactive)
C=CCC(OC(C)=O)[C@@H]1[C@@H](N(Cc2cccc3ccccc23)C(=O)Cc2ccc(OC)cc2)c2cc(OCCCO)ccc2N1C(=O)c1ccc(-c2ccccc2)cc1 (stereo not given in full) | 0.377 (inactive) | 0.309 | -2.3 | -1.94 (inactive) | 0.577 (inactive) | -0.13 (inactive)
O=C1N(CCS(=O)(=O)c2ccccc2)c2ccccc2[C@H]2OC(c3ccc(OCCCO)cc3)=N[C@@]12Cc1ccccc1 | 3.13 (inactive) | 0.832 | -1.92 | -0.41 (inactive) | -0.37 (inactive) | 0.158 (inactive)
COc1cc2c(cc1O)C(C1CC1)N(Cc1cccc(OC(F)(F)F)c1)CC2 (stereo not given) | 0.676 (inactive) | 0.651 | -1.8 | -5.17 (inactive) | 0.433 (inactive) | 0.678 (inactive)
COC(=O)[C@@]1(Cc2ccc(F)cc2)[C@H]2c3cc(C(=O)N4CCCC4)n(Cc4ccc(C)c(F)c4F)c3C[C@H]2CN1C(=O)c1ccccc1 | -0.0082 (inactive) | -0.953 | -1.53 | -6.02 (inactive) | 0.533 (inactive) | 0.459 (inactive)
NCCCCCNC(=O)[C@H]1C[C@H]2C(=O)N3CCC[C@H]3C(=O)N2[C@H]1c1cccc(OCCO)c1 | 1.19 (inactive) | 0.707 | -1.24 | -2.47 (inactive) | -0.0667 (inactive) | 0.53 (inactive)
CC(=O)NCCCC[C@@H]1NC(=O)[C@@H]2C[C@H](C(=O)NCCCCCN)[C@H](c3ccc(O)cc3)N2C1=O | 0.0292 (inactive) | 0.891 | -1.13 | -3.21 (inactive) | 0.156 (inactive) | 0.317 (inactive)
CC(C)c1ccc(NN2C(C(O)c3ccc(C#N)cc3)C=CC3C(=O)N(c4ccccc4)C(=O)C32)cc1 (stereo not given) | 0.105 (inactive) | 0.752 | 0.109 | -2.79 (inactive) | 0.879 (inactive) | 0.815 (inactive)
C=CC[C@]1(C(=O)N2CCOCC2)COC(c2ccc(OCCCO)cc2)=N1 | 0.627 (inactive) | 0.879 | -0.813 | -6.97 (inactive) | -0.374 (inactive) | -0.0405 (inactive)
COC(=O)[C@@]1(Cc2ccc(F)cc2)[C@H]2c3cc(C(=O)N(C)C)n(CCc4ccc(OC)c(Br)c4)c3C[C@H]2CN1C(=O)c1ccccc1 | -0.192 (inactive) | 0.167 | -1.75 | -5.01 (inactive) | -0.316 (inactive) | -0.869 (inactive)
CCCCCC1=C2CNC(C)(C(=O)OC)C=C2C(C)C1=O (stereo not given) | -0.22 (inactive) | -0.513 | 0.157 | -5.3 (inactive) | 1.37 (inactive) | 1.45 (inactive)
COc1ccc([Si](C)(C)[C@H]2[C@H](CC(=O)N3Cc4ccccc4C[C@H]3CO)O[C@@]3(C(=O)N(Cc4ccc(N5CCOC5=O)cc4)c4ccccc43)[C@@H]2C)cc1 | 1.61 (inactive) | 0.742 | -0.847 | -3.92 (inactive) | -0.719 (inactive) | -0.869 (inactive)
COCCOC(=O)N1C(=O)[C@@]2(c3cc(C#CC4=CCCCC4)ccc31)[C@H](c1ccccc1OCCO)N1[C@H](c3ccccc3)[C@H](c3ccccc3)OC(=O)[C@H]1[C@@H]2C(=O)NC[C@H](O)c1ccccc1 | 1.57 (inactive) | 0.742 | -1.93 | 0.449 (inactive) | 0.0064 (inactive) | -0.175 (inactive)
COc1ccc([Si](C)(C)[C@H]2[C@H](CC(=O)N(CCO)Cc3ccccc3)O[C@@]3(C(=O)N(C)c4c(Br)cc(C)cc43)[C@@H]2C)cc1 | 0.159 (inactive) | 0.334 | -2.08 | -6.1 (inactive) | -1.82 (inactive) | -1.22 (inactive)
CC(C)C(CO)N1C(=O)[C@@H]2C3C(=O)OCCC/C=C\[C@H]3OC23C=CCN(Cn2nnc4ccccc42)C(=O)[C@@H]13 (stereo not given in full) | -0.261 (inactive) | 0.348 | 0.596 | -3.97 (inactive) | -0.833 (inactive) | -0.709 (inactive)
COC(=O)C1=CC(CCCO)=CC(c2cccs2)N(Cc2cccc(OC(F)(F)F)c2)C=C1C(=O)OC (stereo not given) | 0.348 (inactive) | 0.706 | -1.78 | -7.24 (inactive) | 0.128 (inactive) | 0.39 (inactive)
C=CC[C@@H](OC(=O)Nc1ccc(OC)cc1)c1ccc(O)c(F)c1 | 1.29 (inactive) | -1.1 | 0.765 | -3.65 (inactive) | 0.0919 (inactive) | 0.0113 (inactive)
CCCCCN1CC=CC23O[C@@H]4/C=C\CCCOC(=O)C4[C@H]2C(=O)N(C(C)CO)[C@@H]3C1=O (stereo not given in full) | 0.221 (inactive) | 0.106 | 0.266 | -3.74 (inactive) | -0.107 (inactive) | 0.37 (inactive)
COC(=O)[C@@]1(Cc2ccc(OC)cc2)[C@H]2c3cc(C(=O)N(C)C)n(Cc4ccc(C)o4)c3C[C@H]2CN1C(=O)c1ccccc1 | 0.223 (inactive) | 0.0805 | -0.952 | -4.5 (inactive) | 0.046 (inactive) | 0.304 (inactive)
O=C1OCCC=C[C@H]2OC34C=CCN(Cn5nnc6ccccc65)C(=O)[C@H]3N(CCCO)C(=O)[C@@H]4C12 (stereo not given in full) | 2.05 (inactive) | -0.308 | -1.82 | -3.33 (inactive) | -0.628 (inactive) | -0.609 (inactive)
CCOC(=O)C[C@H]1[C@H](OC(=O)Cc2ccc3c(c2)OCO3)[C@@H](NC(=O)c2ccc3ccccc3n2)c2cc(OCCCO)ccc2N1C(=O)c1ccc2ccccc2n1 | -0.113 (inactive) | 0.66 | -2.58 | -2.98 (inactive) | -0.663 (inactive) | -0.162 (inactive)
CC(C)(C)OC(=O)CC[C@@]1(C(=O)NCC(O)CO)N=C(c2ccc(OCCCO)cc2)O[C@@H]1c1ccccc1CN=[N+]=[N-] (stereo not given in full) | -0.246 (inactive) | 0.57 | -0.711 | -5.44 (inactive) | 0.436 (inactive) | 0.71 (inactive)
CCCCCN1CC=CC23O[C@@H]4/C=C\CCC(C)OC(=O)C4[C@H]2C(=O)N(C(CO)C(C)C)[C@@H]3C1=O (stereo not given in full) | 0.733 (inactive) | 0.761 | -1.07 | -5.72 (inactive) | -0.584 (inactive) | -0.113 (inactive)
C=CCN1C(=O)[C@]2(CCS(=O)(=O)c3ccccc3)N=C(c3ccc(OCCCO)cc3)O[C@@H]2c2ccccc21 | 0.0088 (inactive) | 0.804 | -2.33 | -2.55 (inactive) | -0.419 (inactive) | -0.216 (inactive)
